Data from ChEMBL document CHEMBL3988442, “University of Dundee, Small-Polar-MMV Screening Library” (2021).
For some of these results: Entries with a potency or affinity are not part of this list.

Legend:
Design in all cases: scale not given: direction of the effect not stated beside the values
[1] = molecular target: Protein translocase subunit SecA (Escherichia coli (strain K12)) (UniProt P10408); assay: Assay to Identify E. coli SecA ATPase Inhibitors; format: functional; settings: 30 µM
[2] = molecular target: T1, Ubiquitin-activating enzyme e1, putative (Leishmania donovani (strain BPK282A1)) (UniProt E9BSI1); assay: Leishmania donovani Ubiquitin Activating Enzyme (LdE1); format: functional; settings: 30 µM
T1 sequence (whole entry): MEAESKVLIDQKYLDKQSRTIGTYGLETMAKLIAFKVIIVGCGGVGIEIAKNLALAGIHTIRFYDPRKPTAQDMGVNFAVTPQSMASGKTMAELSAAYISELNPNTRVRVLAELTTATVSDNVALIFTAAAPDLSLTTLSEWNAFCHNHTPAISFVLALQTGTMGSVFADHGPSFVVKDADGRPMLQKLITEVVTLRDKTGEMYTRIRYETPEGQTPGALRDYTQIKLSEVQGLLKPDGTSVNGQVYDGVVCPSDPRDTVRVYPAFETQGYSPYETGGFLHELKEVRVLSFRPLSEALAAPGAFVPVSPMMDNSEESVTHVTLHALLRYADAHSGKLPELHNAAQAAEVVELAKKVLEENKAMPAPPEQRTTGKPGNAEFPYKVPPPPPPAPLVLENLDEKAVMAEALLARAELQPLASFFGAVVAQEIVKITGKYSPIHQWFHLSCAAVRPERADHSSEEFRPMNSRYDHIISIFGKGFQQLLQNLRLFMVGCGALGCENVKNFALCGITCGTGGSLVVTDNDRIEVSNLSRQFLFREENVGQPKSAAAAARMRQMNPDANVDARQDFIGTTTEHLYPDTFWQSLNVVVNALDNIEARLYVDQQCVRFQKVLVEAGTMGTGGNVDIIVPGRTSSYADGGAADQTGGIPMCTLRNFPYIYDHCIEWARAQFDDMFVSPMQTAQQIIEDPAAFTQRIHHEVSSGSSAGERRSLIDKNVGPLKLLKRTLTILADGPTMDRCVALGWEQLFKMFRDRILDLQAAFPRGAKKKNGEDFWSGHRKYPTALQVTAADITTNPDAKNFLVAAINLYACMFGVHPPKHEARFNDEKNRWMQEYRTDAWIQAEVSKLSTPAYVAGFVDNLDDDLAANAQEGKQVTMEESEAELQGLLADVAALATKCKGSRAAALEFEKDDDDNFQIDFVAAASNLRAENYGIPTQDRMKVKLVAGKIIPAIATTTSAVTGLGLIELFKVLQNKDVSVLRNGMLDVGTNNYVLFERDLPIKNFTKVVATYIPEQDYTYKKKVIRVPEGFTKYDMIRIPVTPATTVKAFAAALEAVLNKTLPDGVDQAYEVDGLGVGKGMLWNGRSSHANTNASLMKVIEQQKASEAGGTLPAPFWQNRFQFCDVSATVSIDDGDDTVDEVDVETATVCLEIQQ

[3] = molecular target: AMP-activated protein kinase, AMPK (Homo sapiens) (UniProt P54646+O43741+P54619+Q9UGJ0+Q9Y478+Q13131+Q9UGI9); assay: AMP-dependent Kinase enzyme assay. An in vitro enzyme assay that detects ADP turnover that is directly proportional to AMPK activity. This uses naive AMPK that is activated during the assay with MK-8722; format: functional; settings: 30 µM
[4] = molecular target: Sialic acid-binding Ig-like lectin 9 (Homo sapiens) (UniProt Q9Y336); assay: Hs-Siglec9 ALPHAscreen SOP 20170721; settings: 10 µM
[5] = test system: Trypanosoma cruzi; assay: Trypanosoma cruzi phosphomannomutase and mannose-1-phosphate guanylyltransferase assay; format: functional; settings: 10 µM
[6] = molecular target: T2, Arginase-2, mitochondrial (Homo sapiens) (UniProt P78540); assay: in vitro enzyme assay to detect the production of urea directly proportional to the activity of Arginase II; format: functional; settings: 33.3 µM; further: in the data most compounds retested in dose-response had high values
T2 sequence (whole entry): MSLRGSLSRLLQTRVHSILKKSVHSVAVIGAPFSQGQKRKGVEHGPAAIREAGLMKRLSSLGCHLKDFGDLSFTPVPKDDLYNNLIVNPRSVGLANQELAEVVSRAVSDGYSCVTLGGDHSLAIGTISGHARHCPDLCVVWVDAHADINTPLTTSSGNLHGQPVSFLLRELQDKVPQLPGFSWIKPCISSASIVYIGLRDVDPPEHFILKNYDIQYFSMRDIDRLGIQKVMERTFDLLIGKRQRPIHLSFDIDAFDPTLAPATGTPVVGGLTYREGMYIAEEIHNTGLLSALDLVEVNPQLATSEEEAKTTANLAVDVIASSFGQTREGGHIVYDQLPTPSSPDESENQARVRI

[7] = molecular target: T3, Proteasome subunit beta (Trypanosoma cruzi) (UniProt O96673); assay: Trypanosoma cruzi proteasome chymotrypsin-like activity (TcProtChymo) assay.; further: in the data most compounds retested in dose-response had high values; format: functional; settings: 9.37 µM
T3 sequence (whole entry): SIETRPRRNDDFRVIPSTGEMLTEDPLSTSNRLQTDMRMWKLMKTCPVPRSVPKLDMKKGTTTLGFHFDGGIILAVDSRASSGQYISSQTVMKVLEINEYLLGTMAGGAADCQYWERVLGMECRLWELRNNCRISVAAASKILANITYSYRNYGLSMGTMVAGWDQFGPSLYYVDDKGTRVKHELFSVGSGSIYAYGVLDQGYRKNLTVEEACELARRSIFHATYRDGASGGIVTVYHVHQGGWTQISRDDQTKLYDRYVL

[8] = species on record: Homo sapiens; assay: To identify inhibition of the IFN signalling (Jak-Stat) pathway via expression of an eGFP reporter gene under the control of an IFN-stimulated response element (ISRE) containing MxA promoter.; format: functional; settings: 30 µM
[9] = molecular target: T4, Tyrosyl-tRNA synthetase, putative (Trypanosoma cruzi (strain CL Brener)) (UniProt Q4DSP6); assay: Trypanosoma cruzi tyrosyl tRNA synthetase (TcYRS) _High Tyrosine SOP; format: functional; settings: 30 µM; further: in the data most compounds retested in dose-response had high values
T4 sequence (whole entry): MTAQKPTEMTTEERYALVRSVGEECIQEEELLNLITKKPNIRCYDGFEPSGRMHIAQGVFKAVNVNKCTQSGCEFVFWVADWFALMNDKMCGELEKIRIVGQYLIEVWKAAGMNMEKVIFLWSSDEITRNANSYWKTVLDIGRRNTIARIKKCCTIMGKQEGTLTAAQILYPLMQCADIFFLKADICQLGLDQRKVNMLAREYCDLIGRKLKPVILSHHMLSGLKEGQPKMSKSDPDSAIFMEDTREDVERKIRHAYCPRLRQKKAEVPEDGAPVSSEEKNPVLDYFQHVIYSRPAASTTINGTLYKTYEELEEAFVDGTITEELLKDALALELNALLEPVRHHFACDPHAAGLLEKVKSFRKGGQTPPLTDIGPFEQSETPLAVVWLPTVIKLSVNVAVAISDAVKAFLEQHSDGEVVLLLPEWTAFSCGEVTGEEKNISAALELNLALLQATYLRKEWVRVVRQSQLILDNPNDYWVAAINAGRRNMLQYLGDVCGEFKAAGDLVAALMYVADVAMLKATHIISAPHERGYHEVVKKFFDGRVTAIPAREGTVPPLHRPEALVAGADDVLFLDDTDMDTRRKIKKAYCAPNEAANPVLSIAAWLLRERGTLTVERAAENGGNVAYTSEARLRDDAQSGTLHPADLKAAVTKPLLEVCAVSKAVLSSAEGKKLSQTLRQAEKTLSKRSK

[10] = molecular target: T4, Tyrosyl-tRNA synthetase, putative (Trypanosoma cruzi (strain CL Brener)); assay: Trypanosoma cruzi tyrosyl tRNA synthetase (TcYRS) SOP; format: functional; settings: 30 µM
[11] = molecular target: Chromo domain-containing protein 1 (Saccharomyces cerevisiae (strain ATCC 204508 / S288c) (Baker's yeast)) (UniProt P32657); assay: ScCHD-1 Enzyme Inhibition Assay; format: functional; settings: 30 µM; further: in the data most compounds retested in dose-response had high values
Sequence of Chromo domain-containing protein 1 (Saccharomyces cerevisiae (strain ATCC 204508 / S288c) (Baker's yeast)) (P32657 whole entry, the tested form may be a part): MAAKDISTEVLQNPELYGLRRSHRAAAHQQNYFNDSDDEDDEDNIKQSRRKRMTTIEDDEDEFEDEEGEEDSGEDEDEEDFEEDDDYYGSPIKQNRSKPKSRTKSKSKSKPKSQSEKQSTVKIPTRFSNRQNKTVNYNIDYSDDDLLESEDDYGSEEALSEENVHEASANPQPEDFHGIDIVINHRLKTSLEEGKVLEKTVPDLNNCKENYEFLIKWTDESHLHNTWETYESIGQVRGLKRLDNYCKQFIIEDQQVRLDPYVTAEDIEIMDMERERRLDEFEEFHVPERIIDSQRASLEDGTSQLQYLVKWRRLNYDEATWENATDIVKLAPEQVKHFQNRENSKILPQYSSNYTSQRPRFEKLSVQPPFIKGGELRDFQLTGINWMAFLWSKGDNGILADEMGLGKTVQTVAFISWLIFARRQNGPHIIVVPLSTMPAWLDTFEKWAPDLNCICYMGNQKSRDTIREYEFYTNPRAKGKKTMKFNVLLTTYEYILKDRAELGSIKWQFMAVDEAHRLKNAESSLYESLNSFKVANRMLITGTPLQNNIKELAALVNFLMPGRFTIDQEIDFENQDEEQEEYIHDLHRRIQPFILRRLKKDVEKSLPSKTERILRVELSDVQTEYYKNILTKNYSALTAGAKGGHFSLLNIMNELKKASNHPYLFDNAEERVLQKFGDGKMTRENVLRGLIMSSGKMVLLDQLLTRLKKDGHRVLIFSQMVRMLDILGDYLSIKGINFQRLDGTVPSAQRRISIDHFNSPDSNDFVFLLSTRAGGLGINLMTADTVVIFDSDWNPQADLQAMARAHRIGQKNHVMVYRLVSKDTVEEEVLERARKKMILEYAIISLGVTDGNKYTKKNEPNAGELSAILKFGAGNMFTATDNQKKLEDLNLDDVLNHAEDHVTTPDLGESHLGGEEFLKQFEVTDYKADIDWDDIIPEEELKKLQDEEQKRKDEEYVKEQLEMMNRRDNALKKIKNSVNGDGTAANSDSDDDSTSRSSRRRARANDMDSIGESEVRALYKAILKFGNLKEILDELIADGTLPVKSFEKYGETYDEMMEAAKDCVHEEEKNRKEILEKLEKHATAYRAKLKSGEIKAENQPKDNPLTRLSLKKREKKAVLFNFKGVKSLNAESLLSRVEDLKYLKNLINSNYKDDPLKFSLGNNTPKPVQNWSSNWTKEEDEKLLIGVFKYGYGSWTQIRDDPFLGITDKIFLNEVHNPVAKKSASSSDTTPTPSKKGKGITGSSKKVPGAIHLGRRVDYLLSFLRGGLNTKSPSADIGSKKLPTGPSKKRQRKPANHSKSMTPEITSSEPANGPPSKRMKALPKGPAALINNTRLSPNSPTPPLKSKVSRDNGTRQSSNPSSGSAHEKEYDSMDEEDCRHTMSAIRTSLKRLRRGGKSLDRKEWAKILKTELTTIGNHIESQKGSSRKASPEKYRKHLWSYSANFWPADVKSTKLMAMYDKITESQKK

Sequence of Sialic acid-binding Ig-like lectin 9 (Homo sapiens) (Q9Y336 whole entry): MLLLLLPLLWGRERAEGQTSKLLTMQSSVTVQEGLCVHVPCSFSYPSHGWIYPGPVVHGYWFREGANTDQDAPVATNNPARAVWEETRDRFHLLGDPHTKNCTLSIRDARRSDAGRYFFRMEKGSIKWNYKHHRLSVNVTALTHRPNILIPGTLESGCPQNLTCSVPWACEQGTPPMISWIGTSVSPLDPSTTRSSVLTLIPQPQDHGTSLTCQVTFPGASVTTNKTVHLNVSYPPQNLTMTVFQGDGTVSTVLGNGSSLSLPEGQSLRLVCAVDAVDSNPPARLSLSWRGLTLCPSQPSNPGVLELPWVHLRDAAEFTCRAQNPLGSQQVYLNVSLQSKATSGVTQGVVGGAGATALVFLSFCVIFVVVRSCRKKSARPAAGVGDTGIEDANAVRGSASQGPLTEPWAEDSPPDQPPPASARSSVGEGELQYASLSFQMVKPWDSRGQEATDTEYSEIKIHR
Sequence of Protein translocase subunit SecA (Escherichia coli (strain K12)) (P10408 whole entry): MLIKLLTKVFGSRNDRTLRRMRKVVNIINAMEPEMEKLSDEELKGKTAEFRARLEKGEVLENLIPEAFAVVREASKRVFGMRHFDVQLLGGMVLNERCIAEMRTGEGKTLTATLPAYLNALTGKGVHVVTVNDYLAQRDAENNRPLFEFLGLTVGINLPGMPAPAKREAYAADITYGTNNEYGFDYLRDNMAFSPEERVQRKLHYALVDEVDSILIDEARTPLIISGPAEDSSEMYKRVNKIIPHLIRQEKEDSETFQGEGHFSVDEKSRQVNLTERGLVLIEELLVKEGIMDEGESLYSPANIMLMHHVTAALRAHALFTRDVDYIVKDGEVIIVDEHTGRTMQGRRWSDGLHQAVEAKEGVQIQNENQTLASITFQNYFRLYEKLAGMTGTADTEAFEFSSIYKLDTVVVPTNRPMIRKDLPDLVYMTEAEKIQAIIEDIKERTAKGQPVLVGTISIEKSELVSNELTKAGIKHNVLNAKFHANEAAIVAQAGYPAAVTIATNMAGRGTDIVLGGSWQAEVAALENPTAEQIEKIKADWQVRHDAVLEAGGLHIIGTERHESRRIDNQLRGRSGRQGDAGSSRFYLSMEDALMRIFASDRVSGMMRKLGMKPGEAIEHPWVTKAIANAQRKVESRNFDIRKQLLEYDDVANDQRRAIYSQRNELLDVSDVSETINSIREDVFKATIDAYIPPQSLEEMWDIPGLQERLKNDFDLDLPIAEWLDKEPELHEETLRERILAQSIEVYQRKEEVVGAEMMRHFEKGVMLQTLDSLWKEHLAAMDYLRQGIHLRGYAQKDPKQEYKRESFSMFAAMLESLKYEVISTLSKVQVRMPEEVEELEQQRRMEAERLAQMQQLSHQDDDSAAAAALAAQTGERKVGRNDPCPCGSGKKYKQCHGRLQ

COCCN1CCC2(CCCN(C(=O)c3cnoc3C)C2)C1=O (stereo not drawn)
Percent Effect [1]: 0.295%
Percent Effect [2]: 8.22%
Percent Effect [3]: 3.34%
Percent Effect [4]: 5.08%
Percent Effect [5]: -6.55%
Percent Effect [6]: -3.19%
Percent Effect [7]: 12.2%
Percent Effect [8]: 0.796%
Percent Effect [9]: 4.17%
Percent Effect [10]: 3.7%
Percent Effect [11]: -5.73%

Cc1nonc1CC(=O)N1C[C@@H]2CC[C@H](C1)N(Cc1ccccc1)C2=O
Percent Effect [1]: -5.85%
Percent Effect [2]: -2.7%
Percent Effect [3]: -1.13%
Percent Effect [4]: 6.66%
Percent Effect [5]: -4.83%
Percent Effect [6]: -2.86%
Percent Effect [7]: 6.9%
Percent Effect [8]: 0.776%
Percent Effect [9]: 0.529%
Percent Effect [10]: 2.44%
Percent Effect [11]: -2.68%

Cc1ccc(C(=O)N2CCC3(CCN(C(=O)c4cccnc4)C3)CC2)o1
Percent Effect [1]: -2.08%
Percent Effect [2]: 13.5%
Percent Effect [3]: 6.42%
Percent Effect [4]: -12.6%
Percent Effect [5]: -3.62%
Percent Effect [6]: 14.3%
Percent Effect [7]: 13.8%
Percent Effect [8]: -16.6%
Percent Effect [9]: 1.08%
Percent Effect [10]: 5.13%
Percent Effect [11]: -2.81%

Cc1nc(CN2CCCN(C(=O)c3ccccn3)CC2)oc1C
Percent Effect [1]: -1.98%
Percent Effect [2]: 7.79%
Percent Effect [3]: 0.524%
Percent Effect [4]: -0.904%
Percent Effect [5]: -0.686%
Percent Effect [6]: 4%
Percent Effect [7]: 10.8%
Percent Effect [8]: 33%
Percent Effect [9]: 2.86%
Percent Effect [10]: 11.8%
Percent Effect [11]: -5.21%

CCN(C)c1ncnc2c1CCN(Cc1csc(C)n1)CC2
Percent Effect [1]: -0.747%
Percent Effect [2]: 8.11%
Percent Effect [3]: 4.65%
Percent Effect [4]: 2.61%
Percent Effect [5]: -1.07%
Percent Effect [6]: 4.78%
Percent Effect [7]: 25.1%
Percent Effect [8]: -16.4%
Percent Effect [9]: 6.49%
Percent Effect [10]: 15.4%
Percent Effect [11]: -2.96%

O=C(CCc1c[nH]cn1)N1CC[C@@H](c2ccc3ccccc3c2)[C@H](O)C1
Percent Effect [1]: -5.41%
Percent Effect [2]: 10.7%
Percent Effect [3]: -4.75%
Percent Effect [4]: 24.9%
Percent Effect [5]: 5.16%
Percent Effect [6]: 8.85%
Percent Effect [7]: 9.77%
Percent Effect [8]: 15.3%
Percent Effect [9]: 7.1%
Percent Effect [10]: 13.6%
Percent Effect [11]: 106%

CC(O)CN1CCN(C(=O)c2cc3ccccc3c(=O)[nH]2)CC1 (stereo not drawn)
Percent Effect [1]: -0.781%
Percent Effect [2]: -5.26%
Percent Effect [3]: 5.31%
Percent Effect [4]: -2.11%
Percent Effect [5]: -3.41%
Percent Effect [6]: -10.7%
Percent Effect [7]: 13.1%
Percent Effect [8]: -6.84%
Percent Effect [9]: 0%
Percent Effect [10]: 2.6%
Percent Effect [11]: 12.2%

O=C(NCC(F)F)N1CCC(n2ccc(C(F)(F)F)n2)CC1
Percent Effect [1]: -2.09%
Percent Effect [2]: 5.48%
Percent Effect [3]: -1.59%
Percent Effect [4]: 3.79%
Percent Effect [5]: 5.09%
Percent Effect [6]: 8.64%
Percent Effect [7]: 10.3%
Percent Effect [8]: 0.988%
Percent Effect [9]: 2.15%
Percent Effect [10]: 7.5%
Percent Effect [11]: -4.48%
